# Results published in PubChem BioAssay (Tox21).
# Values without a mark were called inactive. Records with an inconclusive call do not appear. Where a call stands in place of a potency, no number is given. Active and inactive are the calls of the source. Unless noted, the call rests on the fitted dose curve; in most records, active means well fitted curve in the direction sought with a large enough effect in the repeat runs; inconclusive means weak or mixed curves; inactive means no such curve, though single readings can be large; an effect the other way counts as inactive or inconclusive.
# Assays:
# [1] = molecular target: Thyrotropin receptor (Homo sapiens) (UniProt P16473); assay: qHTS assay to identify small molecule antagonists of the thyroid stimulating hormone receptor (TSHR) signaling pathway (AID 1259385; calls by dose curve; further: nearly all actives have a fitted effect of over 20% in size)
# Outline: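 TSHR-HEK293 cells were plated and held 18 h at 37C/5% CO2, then given compound plus Ro20-1724 and stimulated with TSH at 1.5 ng/mL final. After 30 min at room temperature, cAMP was detected with cAMP-d2/anti-cAMP-cryptate (1 h) by fluorescence.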
# [2] = qHTS assay to identify small molecule agonists of the estrogen receptor alpha (ER-alpha) signaling pathway in the presence of an antagonist - cell viability counter screen (AID 1259386);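 further: series mostly up to about 92 µM; cells exposed to compounds for 22 h at 37 °C before the viability read; nearly all actives have a fitted effect of over 30% in size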
# Outline: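 Cell viability in VM7Luc4E2 cells (endogenous full-length ER-alpha) measured by CellTiter-Fluor fluorescence in the same wells as the luciferase screen. Cells pre-cultured 5 days in charcoal-stripped serum, then treated 22 h with compounds at 15 concentrations plus 10.0nM ICI-182,780.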
# [3] = molecular target: Progesterone receptor (Homo sapiens) (UniProt P06401); assay: qHTS assay to identify small molecule agonists of the progesterone receptor (PR) signaling pathway (AID 1346784; calls by dose curve; further: nearly all actives have a fitted effect of over 30% in size)
# Outline: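 Agonist qHTS: compounds pinned onto 3,000 PR-UAS-bla HEK 293T cells per well in charcoal-stripped serum medium, 16hr at 37C, then beta-lactamase activity measured by LiveBLAzer FRET fluorescence after 2 hours at room temperature.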
# [4] = molecular target: Progesterone receptor (Homo sapiens) (UniProt P06401); assay: qHTS assay to identify small molecule antagonists of the progesterone receptor (PR) signaling pathway (AID 1346795; active means well fitted inhibition curve with a large enough effect in the signal ratio in the repeat runs, not every such curve was filed as active; the % refers to the signal ratio)
# Outline: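 Antagonist mode with agonist R5020 at 1 nM final and 16 hr incubation at 37C. Reporter was beta-lactamase driven by UAS in HEK293T (PR-UAS-bla), 2% charcoal-stripped serum; signal from LiveBLAzer FRET substrate, 2 hr at room temperature.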
# [5] = qHTS assay to identify small molecule agonists of the progesterone receptor (PR) signaling pathway - cell viability counter screen (AID 1346799; calls by dose curve; further: nearly all actives have a fitted effect of over 45% in size; further: potency means the concentration at half of the fitted maximal effect)
# Outline: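 Cytotoxicity measured by CellTiter-Glo luminescence (30 min, RT) in the same wells as the PR beta-lactamase agonist read. Those HEK293T cells had 16 h compound treatment at 37 C in 2% charcoal-stripped FBS medium.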
# [6] = qHTS assay to identify small molecule antagonists of the TGF-beta/Smad signaling pathway - cell viability counter screen (AID 1346824); further: nearly all actives have a fitted effect of over 50% in size
# Outline: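 SBE-bla HEK 293T cells were plated overnight at 37 C, then given compounds in DMSO plus TGF-beta1 (added as 0.25 ng/mL solution) for 5 hr. After the bla read, CellTiter-Glo was added to the same wells and luminescence read after 30 min at room temperature.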
# [7] = qHTS assay to identify small molecule agonists of the TGF-beta/Smad signaling pathway (AID 1346859; active means well fitted activation curve with a large enough effect in the signal ratio in the repeat runs, not every such curve was filed as active; the % refers to the signal ratio; further: series mostly up to about 77 µM)
# Outline: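 Fluorescence (ex 405 nm; em 460 and 530 nm) was read 2 h after LiveBLAzer FRET substrate at RT. The preceding compound treatment of overnight-plated SBE-bla HEK293T cells lasted 5 h at 37 C.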
# [8] = molecular target: Thyrotropin-releasing hormone receptor (Homo sapiens) (UniProt P34981); assay: qHTS assay to identify small molecule antagonists of the thyrotropin-releasing hormone receptor (TRHR) signaling pathway (AID 1346877; active means well fitted inhibition curve with a large enough effect in the repeat runs, not every such curve was filed as active; further: series mostly up to about 51 µM)
# Outline: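 TRHR-expressing HEK293 cells loaded with calcium dye for 2 h at 37 C; compounds pre-incubated 5 min at room temperature before TRH challenge at 1 nM final. Intracellular calcium fluorescence read kinetically for 3 min; 15 concentrations in triplicate.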
# [9] = molecular target: Thyrotropin-releasing hormone receptor (Homo sapiens) (UniProt P34981); assay: qHTS assay to identify small molecule agonists of the thyrotropin-releasing hormone receptor (TRHR) signaling pathway (AID 1346891; calls by dose curve; further: series mostly up to about 58 µM)
# Outline: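 Agonist-mode intracellular calcium readout: kinetic fluorescence over 3 min at 1 s intervals after compound addition to TRHR-HEK293 cells (18 h seeded, 2 h dye-loaded at 37 C). Fifteen concentrations, triplicates.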
# [10] = Human pregnane X receptor (PXR) small molecule agonists, qHTS cell viability counter screen (AID 1346977); further: nearly all actives have a fitted effect of over 50% in size
# Outline: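 Same-well viability read: CellTiter-Fluor added after 23 hr compound exposure, fluorescence measured 1 hr later. Cells were PXR-Luc HepG2 seeded at 2,000/well in 5% charcoal-stripped FBS medium, rested 5 hr before dosing at 37 C.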
# [11] = Caspase-3/7 induction in HepG2 cells by small molecules, qHTS assay (AID 1346978); further: nearly all actives have a fitted effect of over 15% in size
# Outline: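 Wild-type HepG2 cells (2,000/well) were settled 5 h at 37 C, 5% CO2, then exposed to compounds in DMSO for 17 h. Caspase-3/7 activity was read by luminescence 30 min after adding Caspase-Glo 3/7 reagent at room temperature.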
# [12] = Caspase-3/7 induction in CHO-K1 cells by small molecules, qHTS assay (AID 1346980); further: nearly all actives have a fitted effect of over 15% in size
# Outline: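 Wild-type cells were seeded at 1,500 per well and settled 5 hr at 37 C, 5% CO2, then exposed to DMSO-dissolved compounds for 17 hr. Caspase-Glo 3/7 reagent was added, and luminescence was read after 30min at room temperature.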
# [13] = Caspase-3/7 induction in HepG2 cells by small molecules, qHTS cell viability counter screen (AID 1346981); further: series mostly up to about 92 µM; nearly all actives have a fitted effect of over 30% in size
# Outline: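 Wild-type HepG2 cells, 2,000/well, settled 5 hr at 37 C, 5% CO2 before compound addition. Viability read by CellTiter-Fluor fluorescence, reagent added after 16 hr compound exposure, then 1 hr at 37C, in the same wells as the caspase read.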
# [14] = molecular target: Nuclear receptor subfamily 1 group I member 2 (Homo sapiens) (UniProt O75469); assay: Human pregnane X receptor (PXR) small molecule agonists, qHTS assay (AID 1346982); further: nearly all actives have a fitted effect of over 35% in size
# Outline: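 PXR-Luc HepG2 reporter cells (CYP3A4-driven luciferase) in 5% charcoal-stripped FBS medium, plated 5 h before compound addition, then treated 24 h at 37C. Luciferase read by ONE-Glo luminescence after 30 min at room temperature.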
# [15] = Caspase-3/7 induction in CHO-K1 cells by small molecules, qHTS cell viability counter screen (AID 1346979); further: nearly all actives have a fitted effect of over 35% in size
# Outline: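 Cytotoxicity counter screen: CellTiter-Fluor added to compound-treated wild-type CHO-K1 cells at 16 h (37C, 5% CO2), fluorescence measured 1 h later; same wells as caspase-3/7 measurement.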
# [16] = qHTS assay to identify small molecule agonists of the TGF-beta/Smad signaling pathway - cell viability counter screen (AID 1346829); further: top concentration of the series differs between compounds; nearly all actives have a fitted effect of over 45% in size
# Outline: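 Same-well cytotoxicity: CellTiter-Glo added after the 2 hr room-temperature beta-lactamase substrate step, luminescence measured 30 min later; cells had 5 hr of compound at 37 C.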
# [17] = molecular target: Nuclear receptor subfamily 1 group I member 2 (Rattus norvegicus) (UniProt Q9R1A7); assay: Rat pregnane X receptor (rPXR) activation by small molecules, qHTS assay (AID 1346983); details: rPXR luciferase reporter cells, One-Glo luminescence, 24 h; hits give high values; further: nearly all actives have a fitted effect of over 20% in size
# Outline: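 Cell-based rPXR luciferase reporter assay, 2,000 cells per well, rested 5hr at 37 C before compound addition in DMSO, then 24 hr at 37 C. One-Glo reagent was added and luminescence read after 30 min at room temperature.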
# [18] = qHTS assay to identify small molecule antagonists of the progesterone receptor (PR) signaling pathway - cell viability counter screen (AID 1346798); further: series mostly up to about 92 µM; nearly all actives have a fitted effect of over 50% in size
# Outline: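 Cytotoxicity read as CellTiter-Glo luminescence (30 min, room temperature) in the same wells as the beta-lactamase readout. HEK293T PR-UAS-bla cells in charcoal-stripped 2% FBS received compound and R5020, then 16 h at 37C, 5% CO2.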
# [19] = molecular target: Nuclear receptor subfamily 1 group I member 2 (Homo sapiens) (UniProt O75469); assay: CYP3A4 induction through human pregnane X receptor (PXR) by small molecules, qHTS assay (AID 1346984); further: nearly all actives have a fitted effect of over 40% in size
# Outline: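 DPX-2 HepG2 cells carrying a PXR response element and CYP3A4-promoter luciferase construct, treated with compounds 24 hr at 37C. Then P450-Glo CYP3A4 Luciferin-IPA substrate (3uM final) for 3 hr at 37C, One-Glo added, luminescence read.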
# [20] = molecular target: Nuclear receptor subfamily 1 group I member 2 (Homo sapiens) (UniProt O75469); assay: Human pregnane X receptor (PXR) activation by small molecules, qHTS assay (AID 1346985); further: nearly all actives have a fitted effect of over 40% in size
# Outline: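 DPX-2 cells (HepG2 co-transfected with a PXR response element and a CYP3A4-promoter luciferase construct) were seeded at 2,000 per well, rested 5 hr at 37C, then exposed to DMSO-dissolved compounds for 24 hr. Activation was read as luciferase luminescence.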
# Sequence of Progesterone receptor (Homo sapiens) (P06401 whole entry, looked up): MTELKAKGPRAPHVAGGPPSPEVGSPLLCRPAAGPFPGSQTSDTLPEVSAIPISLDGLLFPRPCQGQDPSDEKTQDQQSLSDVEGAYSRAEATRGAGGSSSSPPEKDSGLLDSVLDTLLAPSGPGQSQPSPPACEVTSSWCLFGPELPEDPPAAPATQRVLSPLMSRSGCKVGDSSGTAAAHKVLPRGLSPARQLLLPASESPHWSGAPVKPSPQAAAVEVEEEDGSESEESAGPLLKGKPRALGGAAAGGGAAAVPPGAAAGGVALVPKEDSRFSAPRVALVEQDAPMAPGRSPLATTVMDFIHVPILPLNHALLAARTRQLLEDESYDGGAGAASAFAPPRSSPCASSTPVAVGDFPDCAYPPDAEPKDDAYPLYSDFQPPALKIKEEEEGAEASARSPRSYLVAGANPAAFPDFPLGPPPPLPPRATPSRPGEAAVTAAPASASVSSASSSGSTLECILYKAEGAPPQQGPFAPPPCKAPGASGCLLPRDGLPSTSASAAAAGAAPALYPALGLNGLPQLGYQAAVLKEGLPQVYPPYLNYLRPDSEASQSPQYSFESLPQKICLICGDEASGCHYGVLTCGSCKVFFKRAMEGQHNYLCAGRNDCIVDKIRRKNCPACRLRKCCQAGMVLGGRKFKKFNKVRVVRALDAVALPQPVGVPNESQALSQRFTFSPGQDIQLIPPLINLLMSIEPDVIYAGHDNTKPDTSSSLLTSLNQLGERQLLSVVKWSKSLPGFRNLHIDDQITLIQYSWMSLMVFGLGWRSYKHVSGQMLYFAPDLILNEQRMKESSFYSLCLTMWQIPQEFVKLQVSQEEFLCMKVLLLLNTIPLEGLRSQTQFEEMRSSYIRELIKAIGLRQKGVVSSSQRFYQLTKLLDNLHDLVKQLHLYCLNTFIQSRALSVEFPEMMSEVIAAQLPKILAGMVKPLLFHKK
# Sequence of Thyrotropin-releasing hormone receptor (Homo sapiens) (P34981 whole entry, looked up): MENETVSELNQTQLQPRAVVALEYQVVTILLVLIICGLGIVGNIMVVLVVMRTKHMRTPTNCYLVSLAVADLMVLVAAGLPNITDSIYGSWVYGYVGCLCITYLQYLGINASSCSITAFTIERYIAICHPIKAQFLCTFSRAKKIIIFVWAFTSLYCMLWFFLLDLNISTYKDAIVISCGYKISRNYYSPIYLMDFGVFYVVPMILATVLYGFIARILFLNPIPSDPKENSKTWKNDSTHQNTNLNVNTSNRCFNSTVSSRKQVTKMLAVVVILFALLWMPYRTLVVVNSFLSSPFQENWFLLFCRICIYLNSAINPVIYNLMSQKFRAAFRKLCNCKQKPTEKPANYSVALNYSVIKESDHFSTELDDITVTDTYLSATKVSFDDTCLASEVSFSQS
# Sequence of Thyrotropin receptor (Homo sapiens) (P16473 whole entry, looked up): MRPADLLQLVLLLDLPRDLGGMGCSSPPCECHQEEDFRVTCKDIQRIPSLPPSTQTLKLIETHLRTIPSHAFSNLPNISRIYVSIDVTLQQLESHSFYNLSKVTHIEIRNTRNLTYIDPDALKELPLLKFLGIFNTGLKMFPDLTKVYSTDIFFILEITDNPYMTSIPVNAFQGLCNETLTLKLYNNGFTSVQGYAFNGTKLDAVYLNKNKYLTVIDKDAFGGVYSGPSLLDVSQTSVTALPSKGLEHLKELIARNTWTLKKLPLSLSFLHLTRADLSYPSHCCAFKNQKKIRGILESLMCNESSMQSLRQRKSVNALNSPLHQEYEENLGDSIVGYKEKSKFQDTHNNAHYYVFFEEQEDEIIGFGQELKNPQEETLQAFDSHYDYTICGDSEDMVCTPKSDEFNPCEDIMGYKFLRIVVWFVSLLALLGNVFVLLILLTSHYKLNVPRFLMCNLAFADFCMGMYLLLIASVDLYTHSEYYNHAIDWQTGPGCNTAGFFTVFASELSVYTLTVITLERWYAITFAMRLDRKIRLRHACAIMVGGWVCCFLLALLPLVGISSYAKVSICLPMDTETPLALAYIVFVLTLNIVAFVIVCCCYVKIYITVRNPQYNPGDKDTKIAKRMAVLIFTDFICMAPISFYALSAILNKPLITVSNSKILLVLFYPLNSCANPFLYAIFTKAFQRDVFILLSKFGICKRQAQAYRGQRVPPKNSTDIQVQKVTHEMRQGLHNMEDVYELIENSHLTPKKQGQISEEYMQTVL
# Sequence of Nuclear receptor subfamily 1 group I member 2 (Homo sapiens) (O75469 whole entry, looked up): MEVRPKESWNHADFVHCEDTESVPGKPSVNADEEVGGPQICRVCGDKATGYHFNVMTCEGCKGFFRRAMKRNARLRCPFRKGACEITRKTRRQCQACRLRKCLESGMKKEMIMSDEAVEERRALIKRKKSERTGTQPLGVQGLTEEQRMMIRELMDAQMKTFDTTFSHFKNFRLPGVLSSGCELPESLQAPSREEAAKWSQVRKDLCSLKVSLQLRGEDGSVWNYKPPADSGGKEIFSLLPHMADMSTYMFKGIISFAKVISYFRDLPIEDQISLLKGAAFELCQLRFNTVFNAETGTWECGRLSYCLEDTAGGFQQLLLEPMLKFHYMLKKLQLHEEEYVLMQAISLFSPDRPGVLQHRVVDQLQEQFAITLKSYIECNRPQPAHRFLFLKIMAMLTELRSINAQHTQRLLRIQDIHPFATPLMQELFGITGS
# Sequence of Nuclear receptor subfamily 1 group I member 2 (Rattus norvegicus) (Q9R1A7 whole entry, looked up): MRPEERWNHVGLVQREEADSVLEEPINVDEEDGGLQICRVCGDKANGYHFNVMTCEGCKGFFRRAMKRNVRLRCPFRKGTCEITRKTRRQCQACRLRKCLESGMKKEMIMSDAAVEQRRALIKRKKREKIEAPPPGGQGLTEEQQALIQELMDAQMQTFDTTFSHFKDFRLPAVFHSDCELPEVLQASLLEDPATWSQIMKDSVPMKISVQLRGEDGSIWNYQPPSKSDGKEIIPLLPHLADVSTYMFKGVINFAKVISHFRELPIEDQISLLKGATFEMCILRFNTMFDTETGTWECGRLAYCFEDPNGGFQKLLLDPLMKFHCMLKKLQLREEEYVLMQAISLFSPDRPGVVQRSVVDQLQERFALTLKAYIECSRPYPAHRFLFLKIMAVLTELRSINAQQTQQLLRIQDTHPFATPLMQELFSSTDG
smiles,measurement,setting,value
O=C1CC(c2ccc(Cl)cc2)CC(=O)N1,outcome,[1],inactive
same,Potency,[2],inactive
same,Potency,[3],inactive
same,Potency,[4],inactive
same,Potency,[5],inactive
same,outcome,[6],inactive
same,outcome,[7],inactive
same,outcome,[8],inactive
same,outcome,[9],inactive
same,Potency,[10],inactive
same,Potency,[11],inactive
same,outcome,[12],inactive
same,Potency,[13],inactive
same,Potency,[14],inactive
O=C(O)Cc1ccc(Cl)cc1Cl,outcome,[1],inactive
same,Potency,[2],inactive
same,Potency,[3],inactive
same,Potency,[4],inactive
same,Potency,[5],inactive
same,outcome,[6],inactive
same,outcome,[7],inactive
same,outcome,[8],inactive
same,outcome,[9],inactive
same,Potency,[10],inactive
same,Potency,[11],inactive
same,Potency,[15],inactive
same,outcome,[12],inactive
same,Potency,[13],inactive
Cc1ccc(S(=O)(=O)O)c(C)c1,outcome,[1],inactive
same,Potency,[2],inactive
same,Potency,[3],inactive
same,Potency,[4],inactive
same,outcome,[6],inactive
same,outcome,[16],inactive
same,outcome,[7],inactive
same,outcome,[8],inactive
same,outcome,[9],inactive
same,Potency,[11],inactive
same,outcome,[12],inactive
same,Potency,[13],inactive
same,Potency,[14],inactive
O=C(NCC(O)CO)c1c(I)c(C(=O)NCC(O)CO)c(I)c(N(CCO)C(=O)CO)c1I (centres undefined),outcome,[1],inactive
same,Potency,[2],inactive
same,Potency,[3],inactive
same,Potency,[4],inactive
same,Potency,[5],inactive
same,outcome,[6],inactive
same,outcome,[16],inactive
same,outcome,[7],inactive
same,outcome,[8],inactive
same,outcome,[9],inactive
same,Potency,[11],inactive
same,Potency,[15],inactive
same,outcome,[12],inactive
same,Potency,[13],inactive
same,max activation,[17],-4.62%
CC(=O)NCc1c(I)c(NC(C)=O)c(I)c(C(=O)O)c1I,outcome,[1],inactive
same,Potency,[2],inactive
same,Potency,[3],inactive
same,Potency,[18],inactive
same,Potency,[5],inactive
same,outcome,[6],inactive
same,outcome,[16],inactive
same,outcome,[8],inactive
same,outcome,[9],inactive
same,Potency,[10],inactive
same,Potency,[11],inactive
same,outcome,[12],inactive
same,Potency,[13],inactive
same,Potency,[14],inactive
same,max activation,[17],-0.535%
same,Potency,[19],inactive
same,Potency,[20],inactive
On1nnc2ccccc21,outcome,[1],inactive
same,Potency,[2],inactive
same,Potency,[3],inactive
same,Potency,[4],inactive
same,Potency,[5],1370 nM (active)
same,outcome,[6],inactive
same,outcome,[16],inactive
same,outcome,[7],inactive
same,Potency,[10],inactive
same,Potency,[11],inactive
same,Potency,[15],inactive
same,outcome,[12],inactive
same,Potency,[13],inactive
same,Potency,[14],inactive
CC1COc2ccccc2N1 (centres undefined),outcome,[1],inactive
same,Potency,[2],inactive
same,Potency,[3],inactive
same,Potency,[4],inactive
same,Potency,[5],inactive
same,outcome,[6],inactive
same,outcome,[7],inactive
same,outcome,[8],inactive
same,outcome,[9],inactive
same,Potency,[10],inactive
same,Potency,[11],inactive
same,Potency,[15],inactive
same,outcome,[12],inactive
same,Potency,[14],inactive
COC(=O)C1CC(=O)C(C(=O)OC)CC1=O (centres undefined),"activity change, negative = inhibition",[1],0.232% [at 8.39 µM]
same,"activity change, negative = cytotoxicity",[2],1.85% [at 8.39 µM]
same,activation,[3],15.8% [at 8.39 µM]
same,"activity change, negative = inhibition",[4],5.34% [at 8.39 µM]
same,"viability change, negative = cytotoxic",[6],-4.8% [at 6.97 µM]
same,"activity change, negative = cytotoxicity",[16],-0.722% [at 6.97 µM]
same,"activity, negative = inhibition",[8],1.02% [at 4.65 µM]
same,activation,[9],0.0574% [at 5.23 µM]
same,caspase activation,[11],0.89% [at 8.39 µM]
same,"activity change, negative = cytotoxicity",[15],8.06% [at 8.39 µM]
same,caspase-3/7 activation,[12],0.641% [at 8.39 µM]
same,"activity change, negative = cytotoxicity",[13],9.03% [at 8.39 µM]
same,activation,[14],2.25% [at 8.39 µM]
